Screening data (PubChem BioAssay)
Sm TGR inh: blocks Schistosoma mansoni thioredoxin glutathione reductase; Q962Y6; 360,000 compounds, 3% hits; Potency, µM (doses to about 114 µM), for inactives: at the highest dose activity change, negative = inhibition, actives largely listed as inhibitors; purified TGR, DTNB reduction, TNB absorbance 405 nm; also: nearly all actives have a fitted effect of over 60% in size
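Kinetic colorimetric format: TGR-catalysed, NADPH-driven DTNB reduction monitored via TNB absorbance. Enzyme dispensed at 20 nM; compound exposure 15 min at room temperature before reaction start.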
AmpC inh no detg: blocks E. coli AmpC beta-lactamase in detergent-free assay. AmpC nitrocefin hydrolysis, absorbance 480 nm, 0.0001% Triton. P00811. 330,000 compounds, 0.52% hits. AID 485341. Potency, µM (top dose mostly 57.1 µM), for the others: top-dose activity change, negative = inhibition, actives largely listed as inhibitors;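 also: plate controls were no compound for no effect and no enzyme for full effect; nearly all actives have a fitted effect of over 20% in size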
Target sequence (P00811 whole entry, looked up): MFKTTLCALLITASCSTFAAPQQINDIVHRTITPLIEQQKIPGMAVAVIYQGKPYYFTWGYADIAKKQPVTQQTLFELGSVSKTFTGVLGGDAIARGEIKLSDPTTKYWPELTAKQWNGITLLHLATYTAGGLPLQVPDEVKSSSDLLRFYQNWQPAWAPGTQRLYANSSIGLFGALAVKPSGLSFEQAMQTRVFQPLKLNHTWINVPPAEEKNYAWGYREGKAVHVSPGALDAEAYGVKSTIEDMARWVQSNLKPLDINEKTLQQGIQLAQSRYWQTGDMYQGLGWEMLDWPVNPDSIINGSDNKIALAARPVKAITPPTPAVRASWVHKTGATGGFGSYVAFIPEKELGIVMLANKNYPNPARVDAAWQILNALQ
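AmpC (5.3 nM in the dispensed reagent) in 20 mM phosphate pH 7.0 with 0.01% (detergent screen) or 0.0001% Triton X-100 was preincubated with compounds for 15 min at room temperature. Nitrocefin was then added from an 800 uM solution, and hydrolysis was followed at 480 nm.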
AmpC detergent: inhibitors of E. coli AmpC beta-lactamase with detergent | P00811 | AmpC hydrolysis of nitrocefin, absorbance 480 nm, 0.01% Triton | Potency, µM (doses to about 114 µM), inactives show at the highest dose activity change, negative = inhibition, actives largely listed as inhibitors | 370,000 compounds, 0.041% hits;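 also: 0% = no-compound wells and -100% = no-enzyme wells; nearly all actives have a fitted effect of over 25% in size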
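20 mM phosphate pH 7.0 + 0.01% (detergent screen) or 0.0001% Triton X-100; 5.3 nM AmpC reagent; cpd preinc 15 min RT; nitrocefin (800 uM stock) to start; A480 q20 s × 4 min; Activity was normalised to no-enzyme and no-compound control wells.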
Starred values were filed as active, the others as inactive; ? = inconclusive; . = no result shown; [ ] = dose if it differs, or a comment. Compounds with a hit are over-represented: about 3.3% of the library has one in this group of screens. Calls follow the shape of the dose curve; as a rule, active = well fitted curve in the direction sought with a large enough effect; inconclusive = small, poorly fitted or top-dose-only effect, or another doubt; inactive = no such curve, though single readings can be large; an effect the other way counts as inactive or inconclusive. Unless noted, % is scaled to controls: 0 for no effect and ±100 for the full control effect; potency is read from the fitted curve at half-maximal effect.

SMILES	Sm TGR inh	AmpC inh no detg	AmpC detergent
Cc1onc(-c2c(Cl)cccc2Cl)c1NC(=O)NNc1ccccc1	-11.7%	-20.9%	-4.5%
O=C(COc1ccccc1)NCC(c1cccs1)S(=O)(=O)c1ccc(Cl)cc1 (configuration not stated)	?	.	-0.8%
CC(C)NC(=O)c1ccc2c(c1)N(Cc1ccccc1)C(=O)C(C)(C)O2	-12.7%	-4.2%	?
CC(=O)Nc1c(-c2ccccc2)c2cc(Br)ccc2[nH]c1=O	9.2%	14.8%	-1.4%
COC(=O)C1=C(C)N(Cc2ccco2)C(=O)/C1=C\c1ccc([N+](=O)[O-])cc1	7.94µM*	-14.4%	1.5%
CCc1ccc(/C=C/C(=O)c2cc(Br)ccc(=O)c2O)cc1	0.0%	28.2µM*	-7.4%
COc1ccc(N2CCN(CCCNC(=O)C(=O)c3c[nH]c4ccccc34)CC2)cc1	-0.8%	64.9%	-3.1%
COC(=O)CCCCCNC(=S)Nc1ccc2[nH]c(=O)[nH]c2c1	?	-9.5%	?
COc1ccc(-c2nnc(SCc3ccc(C(=O)O)cc3)o2)cc1OC	3.2%	-5.3%	?
CCOc1ccc(/C=N/N2C(C)CCCC2C)cc1OC (configuration not stated)	25.4%	0.4%	?
COc1ccc(CC(=O)NNC(=O)c2ccc(Br)s2)cc1OC	.	-5.3%	.
COC(=O)C1=C(C)OC(N)=C(C#N)C1c1ccc(OC)c(OC)c1OC (configuration not stated)	-4.5%	-6.3%	0.7%
Clc1ccc(CSc2ccc(-c3ccco3)nn2)cc1	28.2µM*	-30.6%	-0.8%
COc1cc2c(cc1NC(=O)CSc1nc3ccccc3[nH]1)oc1ccccc12	0.2%	7.94µM*	-1.5%
CC(Sc1nc2c(N)ncnc2n1CCOc1ccccc1)C(=O)O (configuration not stated)	-16.7%	-5.8%	-6.1%
C=C(C)Cn1c(=O)c2c(nc3n2CCCN3CCc2ccccc2)n(C)c1=O	-6.2%	87.3%	-2.6%
O=C(CCl)N1CCN(C(=O)C2COc3ccccc3O2)CC1 (configuration not stated)	.	-11.1%	.
Cc1ccc(S(=O)(=O)CCc2nnc(N)s2)cc1C	0.3%	-15.6%	0.2%
Cn1cc(S(=O)(=O)N2CCCC2)cc1C(=O)NCc1ccccc1Cl	-14.3%	-12.2%	?
CCN(CC)CCNC(=O)CNC(=O)c1nn(-c2ccc(OC)cc2OC)c(=O)c2ccccc12	-12.1%	-7.0%	-3.3%
Clc1ccc(CSc2ccc(-c3ccccn3)nn2)cc1	4.7%	-10.4%	0.0%
CSC1=NSC2=NC(=O)/C(=C\c3coc4ccccc4c3=O)C(=N)N12	-22.9%	-26.2%	?
Cc1ccc(NC(=S)NCC23C=CC(O2)C2C(=O)N(c4ccc(C)cc4)C(=O)C23)cc1 (configuration not stated)	5.01µM*	-30.3%	1.5%
Cc1ccc(CCNC(=O)CS(=O)Cc2nc(-c3cccs3)oc2C)cc1 (configuration not stated)	8.91µM*	15.9%	6.7%
O=[N+]([O-])c1ccc(Sc2ccccc2Cl)nc1	?	-24.6%	1.2%
SMILES	Sm TGR inh	AmpC inh no detg	AmpC detergent
O=C(Nc1cccc(S(=O)(=O)N2CCCC2)c1)c1ccc(Cl)nc1	.	-25.4%	.
COc1ccccc1CCNC(=O)C(=O)NCC(c1ccco1)S(=O)(=O)c1ccc(F)cc1 (configuration not stated)	17.8µM*	.	1.0%
COC(=O)Cc1ccc(NC(=S)NCCO)cc1	0.2%	-10.4%	-3.6%
COc1ccccc1C(=O)Nn1c(C)nc2ccccc2c1=O	-13.5%	-8.8%	-10.5%
CCCCNC(=O)NS(=O)(=O)c1cnccc1Sc1ccc(Cl)cc1	3.0%	-42.9%	-0.9%
CCOc1cc(N2CCOCC2)c(OCC)cc1NC(=O)COC(=O)/C=C/c1ccc(OC(F)F)cc1	1.3%	0.0%	?
COc1ccc(/C=N/NC(=O)CNC(=O)/C=C/c2ccco2)cc1OC	25.1µM*	-15.6%	5.9%
COCC(C)NC(=S)Nc1ccccc1[N+](=O)[O-] (configuration not stated)	39.8µM*	-36.8%	2.9%
CCN(CC)C(=O)c1ccc(Oc2ccc([N+](=O)[O-])cc2Cl)cc1	-18.1%	-2.2%[2.29 µM]	-5.9%
Cc1[nH]c2ccccc2c1/C=N/NC(=O)C1CC1(c1ccccc1)c1ccccc1 (configuration not stated)	-2.8%	11.2µM*	0.1%
O=C(O)CC12CC3CC(C1)CC(n1ncc(NCC4CCCO4)c(Cl)c1=O)(C3)C2 (configuration not stated)	39.8µM*	-11.0%	6.7%
COC(=O)C1=C(O)/C(=C\c2cc(C)n(-c3ccc(F)cc3)c2C)N=C1C	28.2µM*	-32.1%	-3.1%
CCn1cc(C(=O)NCc2ccc(F)cc2)c(=O)c2cc(S(=O)(=O)N(C)C)ccc21	-2.1%	.	0.1%
O=c1c2c3c(sc2n(CCN2CCCC2)c(=O)n1Cc1ccco1)CCCCC3	0.1%	24.1%	4.8%
Cn1c(=O)c2[nH]c(N=NNc3ccccc3F)nc2n(C)c1=O	39.8µM*	-12.4%	1.4%
CC(=O)N1CCN(c2ccc([N+](=O)[O-])cc2C=C2C(=O)NC(=O)NC2=O)CC1	?	-14.9%	-8.2%
Cc1ccc(C(C2=C(O)CC(C)(C)CC2=O)C2C(=O)CC(C)(C)CC2=O)s1 (configuration not stated)	?	-19.0%	?
O=C(C1=C(O)C(=O)N(CCN2CCOCC2)C1c1cccnc1)c1cc2ccccc2o1 (configuration not stated)	?	-3.6%	-7.7%
COc1ccc(C(=O)NNC(=O)CCn2nnc(-c3ccc(C)cc3)n2)cc1OC	-20.5%	-13.5%	-8.3%
O=C1[C@@H]2C(c3cccnc3)=NO[C@@H]2C(=O)N1c1ccc(Br)cc1	3.55µM*	-20.5%	5.8%
NC(CSCc1ccccc1Cl)C(=O)O (configuration not stated)	15.8µM*	-29.9%	-5.0%
Cc1ccc(S(=O)(=O)c2cc(O)ccc2O)cc1C	3.98µM*	-32.0%	4.4%
Cc1cccc(NC(=O)/C(=C\c2ccco2)NC(=O)c2cccs2)c1	50.1µM*	-6.1%	-11.1%
O=C1CCCC2=C1C(c1ccc(O)c(O)c1)c1c(ccc3ncccc13)N2 (configuration not stated)	?	-16.9%	-6.1%
COc1ccc(Cl)cc1NC(=O)CC1CCCC1	-10.6%	-27.8%	-7.0%
SMILES	Sm TGR inh	AmpC inh no detg	AmpC detergent
O=C(/C=C/c1ccccc1)Nc1scc(-c2ccccc2)c1C(=O)O	16.9%	-36.5%	-5.5%
O=C(CN1C=NS(=O)(=O)c2ccccc21)Nc1ccccc1F	7.3%	.	3.5%
Cc1cc(Cl)ccc1NC(=O)C1CCN(c2nnc(-n3c(C)ccc3C)s2)CC1	-32.3%	.	18.1%
Cc1ccc(CN(CC2CCCO2)C(=O)CN2C(=O)C(C(C)C)Oc3ccccc32)o1 (configuration not stated)	35.5µM*	98.1%	-5.6%
COc1cccc(NC(=O)CN(C)C(=O)CSc2ncnc3sc(C)c(C)c23)c1	2.6%	-19.6%	-13.0%
COc1ccc(COc2ccsc2C(=O)Nc2ccc(Cl)cc2)cc1	1.2%	0.355µM*	-0.2%
Cc1cccc(C(=O)NNC(=O)c2ccc(F)cc2)c1	7.94µM*	-12.3%	-7.4%
